The values that follow come from PubChem BioAssay AID463173 (ICCB-Longwood Screening Facility, Harvard Medical School, 2010).

The whole screen tested about 52,000 compounds, of which about 1,700 (3.3%) were called active. This is one part of a sample in which actives are shown more often than they occur. Unmarked numbers belong to inactive results. Cut-off read from the data, not from the text of the source: active = survival mostly below about 52% (no sharp cut-off); inactive = mostly above about 56%.

This test has as its system Wild type. Description: S. aureus survival, RN4220 and DeltatarO strains – OD600, teichoic acid synthesis inhibitors, primary screen (AID 463173). The settings on record: S. aureus RN4220 wild type/DeltatarO growth, OD600, 18 h, hits give low values, screened at 18.75 µg/mL (by protocol).
Turning to `COc1cc(OC)cc(C(=O)N2CCN(C(=O)COc3ccccc3)CC2)c1`, the survival was 64%.

Take `CCCN1CCN(CCCNC(=O)c2cc3c(=O)n(CC)c4ccccc4c3s2)CC1`: the survival is 85%.

Regarding `Cc1cc(C)cc(NC(=O)NCC2CCN(Cc3cc(C)ccc3C)CC2)c1`, the survival was 83%.

As for `COc1ccc(C(C(=O)NC2CCCC2)N(Cc2ccc(C)cc2)C(=O)c2ccn[nH]2)cc1OC` (stereo not drawn), the survival is 103%.

`CCCCOc1ccc(Cn2c(=O)sc3ccccc32)cc1`: the survival was -4% (active).

As for `COc1ccc(-c2nc(-c3ccccc3)c(-c3ccc(F)cc3)[nH]2)c(OC)c1C`, the survival is 15% (active).

Consider `CCCc1noc(-c2ccc(NCc3ccccc3OC)c([N+](=O)[O-])c2)n1`, for which the survival was 79%.

For `CC1=C(C(=O)Nc2ccccc2)C(c2cccn2C)n2ncnc2N1` (stereo not drawn), the survival is 76%.

As for `CCCCN(CCCC)C(=O)c1cc2c(=O)n3ccccc3nc2s1`, the survival is 61%.

`CCCn1c2ccccc2c2cnn(CC(=O)NCC3CCN(Cc4ccc(F)cc4)CC3)c(=O)c21`: the survival was 74%.

With `COc1ccc(-c2noc(CSc3nnc(Cc4ccccc4)n3-c3cccc(C)c3)n2)cc1`, the survival was 67%.

As for `CCCC(=O)NCC(c1ccc2c(c1)OCO2)N1CCN(c2ccccc2)CC1` (stereo not drawn), the survival was 92%.

Take `CCN(CC)C1=C(C(=O)c2ccccc2)NS(=O)(=O)c2ccccc21`: the survival is 103%.

`CCN1CCN(C(=O)Cn2ncc3c4ccccc4n(Cc4c(C)cc(C)cc4C)c3c2=O)CC1`: the survival is 126%.

Turning to `Cn1c(=O)c2c(nc(NCc3ccccc3)n2Cc2ccccc2)n(C)c1=O`, the survival is 79%.

As for `CC1CCc2onc(C(=O)N3CCN(c4ccccc4)CC3)c2C1` (stereo not drawn), the survival is 121%.

As for `CCc1c(C)nc2nncn2c1NCc1ccccc1`, the survival was 86%.

With `Cc1ccc(-c2nc(CS(=O)(=O)CC(=O)N3CCN(c4cccc(C)c4C)CC3)c(C)o2)cc1`, the survival is 129%.

Consider `Cn1c(C(=O)NCCc2ccccc2)cc2c(=O)n3ccccc3nc21`, for which the survival is 80%.

As to `CNS(=O)(=O)c1cn(CC(=O)N2CCN(c3ccc(Cl)cc3)CC2)cc1S(=O)(=O)NC`, the survival is 124%.

In the case of `Cc1sc2nc(SCC(=O)N(CCO)CCO)n(C3CCCCC3)c(=O)c2c1C`, the survival is 106%.

Consider `CC(C)c1ccc(NC(=O)c2cccc3c2C(=O)N(C2CCCCC2)C3)cc1`, for which the survival is 1% (active).

In the case of `CC(C)N(C(=O)Cn1cc(SCC(=O)Nc2ccccc2F)c2ccccc21)C(C)C`, the survival was 86%.

As for `Cc1cccc(NC(c2ccccc2C)c2ccc3ccc(C)nc3c2O)n1` (stereo not drawn), the survival was -3% (active).

Consider `Cc1ccccc1-c1noc(CSc2nc(-c3ccc(F)cc3)cc(=O)[nH]2)n1`, for which the survival was 10% (active).

As for `CC(C)CCN(Cc1ccco1)C(=O)c1cc2c(Cl)nc3ccccc3c2s1`, the survival is 77%.

As for `Cc1nn(CCC(=O)N2CCN(c3ccccc3)CC2)c(C)c1S(=O)(=O)N1CCCC1`, the survival is -6% (active).

Turning to `O=S(=O)(NCc1nc2cccnc2n1Cc1ccccc1Cl)c1ccc(F)c(Cl)c1`, the survival was 76%.

With `Cc1oc(-c2cccc(Cl)c2)nc1CN1CCC(C(=O)NCCc2ccc(Cl)cc2)CC1`, the survival was 88%.

Regarding `Cc1ccc(C2c3c(-c4ccccc4O)n[nH]c3C(=O)N2CCc2ccccc2)cc1` (stereo not drawn), the survival is 58%.

As to `CCOc1ccc(S(=O)(=O)N(C(C)=O)c2ccc3oc(C)c(C(=O)OC)c3c2)cc1`, the survival was 130%.

With `CCN(CCCNC(=O)CN1N=C(c2ccc(OC)cc2)CCC1=O)c1cccc(C)c1`, the survival was 124%.

On to `CC(C)c1ccc(NC(=O)c2cc3c(=O)oc4ccccc4c3s2)cc1`, for which the survival was 87%.

Regarding `COc1ccc(Nc2cc(C(=O)NCCCN(C)C3CCCCC3)c3ccccc3n2)cc1`, the survival is 99%.

Regarding `O=C(Nc1ccccc1C(F)(F)F)C1(S(=O)(=O)c2ccc(Cl)cc2)CC1`, the survival was 94%.

With `CN(C(=O)Cn1cc(S(=O)(=O)Cc2ccccc2Cl)c2ccccc21)c1ccccc1`, the survival was 146%.

For the compound `Cc1ccc(OC(=O)c2cc(-c3ccc(Cl)cc3)on2)c(C)c1`, the survival was 93%.

In the case of `O=S(=O)(NCC(c1ccco1)S(=O)(=O)c1cccs1)c1ccc(F)c(C(F)(F)F)c1` (stereo not drawn), the survival is 32%.

For the compound `COCCNC(=O)CCN1C(=O)c2cccnc2Oc2ccc(C)cc21`, the survival was 70%.

Regarding `COc1ccc(C(=O)Nc2ccccc2-c2nc3ccccc3s2)cc1OC`, the survival was -6% (active).

For the compound `COc1ccc(Cl)cc1NC(=O)COC(=O)CC(C)(C)CC1=NS(=O)(=O)c2ccccc2N1`, the survival was 81%.

For `O=C(c1ccc(Cl)cc1)n1nc(-c2ccccc2)nc1NCc1ccco1`, the survival is 24% (active).

Take `COc1ccc(CCNC(=O)C(=O)NCC(c2ccc3c(c2)OCO3)N2CCOCC2)cc1` (stereo not drawn): the survival is 0% (active).

`Cc1nn(Cc2ccccc2)c(C)c1CC(=O)O`: the survival is 109%.

For `Cc1nn(C(=O)c2ccc(Cl)cc2)c(C)c1Sc1ccc(Cl)cc1`, the survival is 40%.

As to `COc1ccccc1N1CCN(C(=O)C2CCN(S(=O)(=O)Cc3ccccc3)CC2)CC1`, the survival was 84%.

For `Cc1nc2cc(C(F)(F)F)ccc2n1C1CCN(C(=O)C2CC2)CC1`, the survival was 95%.

As to `Cc1ccc(C(C)C)c(OCC(O)CN2CCN(c3ccccc3F)CC2)c1` (stereo not drawn), the survival was -3% (active).

Turning to `Cc1nc2nc(NC(=O)c3ccc(Cl)cc3)[nH]n2c(=O)c1Cc1ccccc1`, the survival is 93%.

Regarding `O=S(=O)(c1ccc2nc(Nc3cccc(F)c3)ccc2c1)N1CCCC1`, the survival is 75%.

For the compound `O=C(C1CCN(S(=O)(=O)c2cccs2)CC1)N1CCN(c2ccccc2F)CC1`, the survival was 142%.

Take `Fc1ccc(CNc2nc(-c3ccc(Cl)cc3)cc(C(F)(F)F)n2)cc1`: the survival is -5% (active).

Turning to `CSc1ccc(-c2nc3cc(C)ccn3c2Nc2ccc(C)cc2)cc1`, the survival is 87%.

On to `CCc1ccc(S(=O)(=O)c2cnc3ccc(OC)cc3c2N2CCCC(C)C2)cc1` (stereo not drawn), for which the survival is 2% (active).

As for `CCCCn1c(SCC(=O)NCCCOC)nc2c(sc3ccccc32)c1=O`, the survival was 133%.

For the compound `CCOC(=O)c1c(S(=O)(=O)N2CCCC(C(=O)N3CCN(c4cc(C)ccc4C)CC3)C2)c(C)n(C)c1C` (stereo not drawn), the survival is 72%.

In the case of `COc1ccc(OC)c(NC(=O)CCCOc2cc(=O)n(C)c3ccccc23)c1`, the survival is 64%.

As to `Cc1ccc(CNC(=O)c2ccc3c(c2)N(Cc2cccc(Cl)c2)C(=O)CS3)cc1`, the survival is 70%.
